ATXN viability: viability counter-screen for ATXN expression inhibitors; S2 cells (HEK-293 line with an ATXN2-luciferase reporter) viability, CellTiter-Fluor protease fluorescence, 24 h; Potency, µM (highest dose often 56.7 µM), hits mostly cytotoxic; actives 0.49% (n = 400,000); AID 651635; note: potency is the fitted concentration of half-maximal effect; nearly all actives have a fitted effect of over 40% in size
PINK1 modulator: changes PINK1 expression. Potency, µM (top dose mostly 76.6 µM), for inactives: at the highest dose activation (PINK1 increase), usual class: activators. actives 0.2% (n = 410,000). PINK1 immunofluorescence, high-content cytometry, 24 h. AID 624263; active = well fitted activation curve with a large enough effect; inconclusive = small, poorly fitted or top-dose-only effect; cell line not stated here; note: potency is the fitted concentration of half-maximal effect; % of control where 0% means no effect; nearly all actives have a fitted effect of over 65% in size
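Readout is PINK1 immunofluorescence, quantified alongside mitochondrial, cell and nuclear markers by laser-scanning microplate cytometry. Cells from a stable line were exposed to compound titrations (5 concentrations) for 24 hours, with CCCP controls.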
IL1B secr inh: inhibitors of inflammasome signaling (IL-1 beta secretion) | THP-1 LPS/ATP IL-1B secretion, AlphaLISA, 16 h; stronger effect = lower value | activity change, % at 57.5 µM | actives 4.7% (n = 360,000); in the data active = activity change below about -50%; inconclusive = mostly about -30% to -49%; note: % is set by controls: 0 for no effect and ±100 for the full control effect
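THP-1 cells pretreated 1 hr with compounds (up to 57.5 uM final), then stimulated with LPS (250 ng/mL final) plus ATP (1.25 mM final); secreted IL-1B measured by AlphaLISA after 16 hr, decreased signal indicating inhibition.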
MCF10A rerep: DNA re-replication induction in MCF 10a cells. actives 2.9% (n = 350,000). Potency, µM (top dose mostly 46.1 µM), for inactives: at the highest dose activity, positive = re-replication, usual class: activators. MCF 10A DNA re-replication, Hoechst nuclear intensity, 48 h; note: potency is the fitted concentration of half-maximal effect; % of control where 0% means no effect; nearly all actives have a fitted effect of over 50% in size
SW480 rerep: induces DNA re-replication in SW480 colon adenocarcinoma cells | SW480 DNA re-replication, Hoechst DNA content imaging, 48 h | actives 1.8% (n = 340,000) | AID 624297 | Potency, µM (highest dose often 46.1 µM), without a hit: top-dose re-replication activation, hits mostly activators; note: potency is the fitted concentration of half-maximal effect; % of control where 0% means no effect; nearly all actives have a fitted effect of over 55% in size
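Image-based read-out: total Hoechst fluorescence of nuclei (405 nm excitation, 500-530 nm emission), with hits raising the fraction of high-intensity nuclei. SW480 colon cells incubated 48 hr with compounds at 37 C.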
ATXN2 expr inh: ATXN2 expression inhibition; HEK-293 ATXN2-luciferase reporter, luminescence, 24 h; Potency, µM (series often up to 57 µM), inactives show top-dose activity change, negative = inhibition, actives largely listed as inhibitors; actives 0.72% (n = 360,000); AID 1745845; note: potency is the fitted concentration of half-maximal effect; % is set by controls: 0 for no effect and ±100 for the full control effect; nearly all actives have a fitted effect of over 55% in size
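qHTS (up to 57 uM final) was run with 24 h compound exposure of reporter cells at 37 °C. Each well was multiplexed: SteadyGlo luminescence measured ATXN2-luciferase expression after a fluorogenic Gly-Phe-AFC viability readout (25 uM final).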
An asterisk follows results filed as active; i = inactive; ? = inconclusive; / = no result given; [ ] = dose if it differs, or a comment. The list is not random: actives were taken first. Their share in the collection is about 7.1%. Unless noted, calls come from the whole dose curve; as a rule, active = well fitted curve in the direction sought with a large enough effect; inconclusive = small, poorly fitted or top-dose-only effect, or another doubt; inactive = no such curve, though single readings can be large; an effect the other way counts as inactive or inconclusive.

SMILES	ATXN viability	PINK1 modulator	IL1B secr inh	MCF10A rerep	SW480 rerep	ATXN2 expr inh
CCOC(=O)COn1c(=O)c(-c2ccco2)[n+]([O-])c2ccccc21	i	-1%	-69*	-3%	-3%	-13%
Cc1cc(Cl)ccc1NC(=O)C1CCCN(c2nnc(C)c3c(C)n(-c4ccccc4)nc23)C1 (stereo unspecified)	i	0%	/	/	/	1%
COc1ccccc1/C=N/NC(=O)c1ccc(-c2ccccc2)cc1	i	4%	27	18µM*	6%	-29%
Cc1ccccc1N=Cc1cc2c(cc1O)OC(N)=C(C#N)C2c1ccccc1 (stereo unspecified)	i	-2%	14	18µM*	?	?
COc1ccccc1-c1sc2ccccc2c1-c1ccc2c(c1)OCO2	i	3%	0	?	12%	-10%
Cc1ccc2nc(N/N=C/c3ccco3)cc(C)c2c1	i	3%	-56*	16µM*	?	-29%
Cc1[nH]nc(-c2ccc(O)cc2O)c1-c1nc2ccccc2s1	?	-1%	-82*	17%	-1%	-30%[11.3 µM]
CC(C)CN1CCN(CC#Cc2ccccc2)CC1CCO (stereo unspecified)	i	1%	16	0.65µM*	-22%	-3%
CC(=O)C1=NN(c2ccccc2)C2(S1)S/C(=C\c1ccccc1)C(=O)N2c1ccccc1 (stereo unspecified)	i	0%	-13	?	5.2µM*	-10%
CCCN(C(=O)c1sc2nc3n(c(=O)c2c1C)CCCC3)c1ccccc1C	/	-1%	/	/	/	/
COc1ccc(/C=N/NC(=O)c2cccc3ccccc23)c(OC)c1OC	i	9%	6	15µM*	-14%	-11%
Cc1c(C(=O)N2CCOc3ccc(Cl)cc3C2)sc2ncnc(NCCc3ccccn3)c12	i	0%	/	/	/	/
c1ccc(CNC2CC3CCC2C3)cc1 (stereo unspecified)	i	1%	26	0%	-6%	9%
CCCCN(CCCC)C(=S)N/N=C/c1c(C)[nH]n(-c2ccccc2)c1=O	i	15%	92	?	?	?
Cc1ccccc1N1CC(C(=O)Nc2ccc(S(=O)(=O)N3CCCCC3)cc2)CC1=O (stereo unspecified)	i	3%	-4	9%	10%	-5%
CCC(=O)N1CCN(c2ccnc3cc(Cl)ccc23)CC1	?	-2%	-8	2%	-5%	?
O=C(Nc1ccc2c(c1)OCCO2)c1ccc(Br)s1	i	?	-76*	?	107%	54%
O=[N+]([O-])c1ccc(COn2nnc3ccccc32)cc1	i	2%	-28	-24%	5%[1.84 µM]	3%
Cc1ccc(/C=C/C(=O)NCC2COc3ccccc3O2)o1 (stereo unspecified)	i	3%	-53*	?	-3%	-22%[11.3 µM]
CCOC(=O)C1CCN(C(=O)C(CC)c2ccccc2)CC1 (stereo unspecified)	i	2%	15	-2%	18µM*	/
Cn1cc(/C=C/c2cc[n+](C)cc2)c2cc(F)ccc21	/	11µM*	-4	?	?	?
Cc1ccc(NC(=O)N2CCC(CN3CCC(C)CC3)CC2)cc1F	i	1%	/	/	/	14%
O=c1[nH]c(CSc2nc3ccccc3[nH]2)nc2c1cnn2-c1ccccc1	?	?	-67*	?	6%	?
CCOC(=O)c1c2c3c(c(Cl)ccc3[nH]c1=O)C(=O)c1ccccc1-2	?	1%	-85*	?	-22%	-7%
CC[n+]1c(/C=C(\C)OC)sc2ccccc21	i	1%	-21	-4%	-3%	-10%
SMILES	ATXN viability	PINK1 modulator	IL1B secr inh	MCF10A rerep	SW480 rerep	ATXN2 expr inh
Cc1[nH]nc(-c2ccc(O)cc2O)c1-c1ccc(Cl)cc1	i	1%	?	15%	4%	-34%
O=C(/C=C/c1ccccc1O)c1ccco1	i	-2%	-14	15µM*	?	-4%
CN(C)/C=C1\C=Cc2ccccc21	/	1%	/	/	/	/
C=CCNC(=S)NNc1nc(N2CCCC2)nc(N2CCCC2)n1	i	-1%	-6	1%	4%	/
CC(C)C[C@@H](COCc1cccc(Cl)c1)N1CCN(C(=O)c2ccc(C(F)(F)F)cc2)CCC1=O	/	?	-50*	/	/	?
Cc1cccc(Cn2nc(C(C)(C)C)cc2C(=O)Nc2ccc(F)cc2)c1	?	?	-53*	?	?	?
CCn1cc([N+](=O)[O-])c(C(=O)Nc2nc3ccc(OC)cc3s2)n1	i	0%	-59*	?	10%	/
CCOc1ccc(/C=N/NC(=O)c2cc(-c3ccco3)nc3ccccc23)cc1	i	17%	-15	4.1µM*	?	10%
NCc1c[nH]c(=S)n1[C@H]1CCc2c(F)cc(F)cc2C1	/	/	/	/	/	49%
Cc1ccc2c(C)ccc(O)c2n1	i	0%	-18	21µM*	0%	-27%
Cc1cn2cc(C(=O)N(C)CCO)cc(N[C@@H]3CCOc4cccc(C)c43)c2n1	/	/	/	/	/	3%
O=C(NCc1ccccn1)C1CC(c2ccccc2O)=NO1 (stereo unspecified)	i	1%	0	-31%	1%	25%
Cc1ccc(NC(=O)CSc2nc(NS(=O)(=O)c3ccccc3)cc(=O)[nH]2)cc1	?	4%	36	0%	-6%	2%
CCCCC(=O)Nc1ccc(C(=O)OCc2cc(=O)n3ccsc3n2)cc1	i	-1%	/	/	/	-13%
COc1cccc(-c2ccnc(-n3ncc(C(=O)NCC4(N5CCCCC5)CCCC4)c3C)n2)c1	i	1%	/	/	/	/
COCCn1c(SCC(=O)Nc2cccc(S(N)(=O)=O)c2)nc2cc(Cl)ccc2c1=O	i	2%	-68*	?	?	-15%[11.3 µM]
CCN(CC)CCNC(=O)c1cc2c(=O)n(C)c3ccccc3c2s1	i	1%	?	23µM*	?	-17%
COC(=O)c1ccc(NC(=O)CC2C(=O)N(c3cccc(OC)c3)C(=O)N2Cc2cccc(OC)c2)cc1 (stereo unspecified)	/	1%	/	/	/	/
Cc1cccc(OCC(O)Cn2c(=N)n(Cc3ccccc3)c3ccccc32)c1 (stereo unspecified)	i	0%	-54*	8%	?	/
CCc1ccc(NC(=O)C(=O)NCCc2sc(-c3ccc(OC)c(OC)c3)nc2C)cc1	?	1%	/	/	/	5%
O=C(Cn1cccn1)N1CCOc2c(cc(-c3ncc(C(F)(F)F)cc3Cl)cc2OCC2CCCO2)C1 (stereo unspecified)	i	0%	/	/	/	/
COc1ccccc1-c1sc2ccccc2c1-c1ccc(O)cc1	i	7%	7	?	16µM*	0%
O=C(Cn1cc(C(=O)c2ccccc2)c(=O)c2cc3c(cc21)OCCO3)Nc1ccc(F)c(F)c1	i	3%	/	/	/	-2%
CN(N)c1nc(-c2ccccc2)cc(-c2ccccc2)n1	i	0%	-64*	?	0%	-26%

Screening results: PubChem, National Center for Advancing Translational Sciences (NCATS)
